Assay results published in PubChem BioAssay (NCI).
This is part of a sample that, as a whole, favours compounds with a hit. Of some 83,000 tested, about 20% had one in any assay.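 Interpretation: 100, growth as untreated; towards 0, rising growth inhibition; 0, no net growth; 0 to -100, cell death. Compounds scoring below 10 were considered active.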 Values without a mark were called inactive. Activity calls are given as the source filed them.

Columns and labels:
Assay in all cases: NCI-60 one-dose screen, 48 h (100 = growth as untreated, 0 = no growth, -100 = all killed)
Conditions in all cases: 10 µM unless noted
DU-145 prostate = test system: DU-145 prostate
K-562 leukemia = test system: K-562 leukemia
MALME-3M melanoma = test system: MALME-3M melanoma
MDA-MB-231 breast = test system: MDA-MB-231 breast
RXF 393 renal = test system: RXF 393 renal
SF-268 CNS = test system: SF-268 CNS
SF-295 CNS = test system: SF-295 CNS
SF-539 CNS = test system: SF-539 CNS
UACC-257 melanoma = test system: UACC-257 melanoma
M14 melanoma = test system: M14 melanoma
HCT-15 colon = test system: HCT-15 colon
HT29 colon = test system: HT29 colon
SNB-75 CNS = test system: SNB-75 CNS
SNB-19 CNS = test system: SNB-19 CNS
U251 CNS = test system: U251 CNS
PC-3 prostate = test system: PC-3 prostate
SK-MEL-5 melanoma = test system: SK-MEL-5 melanoma
UACC-62 melanoma = test system: UACC-62 melanoma
LOX IMVI melanoma = test system: LOX IMVI melanoma
SK-MEL-28 melanoma = test system: SK-MEL-28 melanoma

Compound | growth (DU-145 prostate) | growth (K-562 leukemia) | growth (MALME-3M melanoma) | growth (MDA-MB-231 breast) | growth (RXF 393 renal) | growth (SF-268 CNS) | growth (SF-295 CNS) | growth (SF-539 CNS) | growth (UACC-257 melanoma) | growth (M14 melanoma) | growth (HCT-15 colon) | growth (HT29 colon) | growth (SNB-75 CNS) | growth (SNB-19 CNS) | growth (U251 CNS) | growth (PC-3 prostate) | growth (SK-MEL-5 melanoma) | growth (UACC-62 melanoma) | growth (LOX IMVI melanoma) | growth (SK-MEL-28 melanoma)
C#C[C@]1(O)CC[C@H]2[C@@H]3CC=C4c5sc(N6CCN(C)CC6)nc5CC[C@]4(C)[C@H]3CC[C@@]21C | 75.5% | 0.102% (active) | 56.9% | 62% | -22.1% (active) | 52.4% | -39.8% (active) | 7.74% (active) | 61.5% | -73.4% (active) | 8.12% (active) | 5.26% (active) | 75.2% | 63.3% | 21.8% | 22.4% | 38.5% | 51.2% | 25.6% | 31%
COC(=O)c1cccc(NC2=C(Cl)C(=O)C(C)=C(C)C2=O)c1 | 110% | 5.25% (active) | 95.8% | 36.5% | 104% | 97.4% | 108% | 99.3% | 108% | 92.3% | 112% | 105% | 60.7% | 87% | 102% | 71.9% | 95.6% | 85.5% | 69% | 110%
Cc1ccc2c(n1)C(=O)C(Cl)=C(Nc1ccc(C#N)cc1)C2=O | 112% | 5.72% (active) | 27% | 92.3% | 92.1% | 97% | 118% | 100% | 74.8% | 86.2% | 1.89% (active) | 106% | 110% | 96.4% | 96.6% | 89.6% | 98.9% | 95.7% | 70.4% | 99.8%
CCOC(=O)c1c(NCC(=O)Nc2cccc([N+](=O)[O-])c2)sc(C(C)=O)c1C | -13.9% (active) | 8.15% (active) | -21.8% (active) | 10.3% | -86.5% (active) | -17.6% (active) | -11.7% (active) | -28.8% (active) | -11.9% (active) | -81.7% (active) | -6.35% (active) | -35.3% (active) | -0.605% (active) | 9.51% (active) | -13.2% (active) | -14.5% (active) | -82.9% (active) | -19.6% (active) | -38.1% (active) | 2.62% (active)
C#Cc1nc(/C=C/C(=O)NO)cs1 | -59.8% (active) | 10.2% | -30.5% (active) | -48.6% (active) | -68.9% (active) | 52.9% | 46.3% | -87.3% (active) | 42.6% | 70.3% | 76.3% | 7.85% (active) | -94.4% (active) | 93.4% | -5.41% (active) | 70.5% | 63.3% | 57.9% | -90.7% (active) | 60.9%
Brc1cc(-c2cc(-c3ccc4c(c3)OC=CO4)[nH]n2)cs1 | 95.9% | 41.3% | 64% | 81.2% | 93.7% | 90.1% | 79.1% | 85.2% | 101% | 83.3% | 51% | 90% | 83.5% | 84.1% | 81.3% | 97.3% | 87.5% | 76.9% | 80% | 94.2%
COc1ccc(/C(=N\NC(N)=S)c2ccc(Cl)cc2)cc1OC | 37.5% | 19% | 30.8% | 16.8% | 25.1% | 45% | 13.4% | 14.2% | 42.9% | -4.37% (active) | 16% | -1.79% (active) | -8.75% (active) | 24.1% | 22.4% | 36.4% | 21.9% | 18.9% | 40.5% | 47.6%
C=C(C)[C@@H]1CC[C@]2(C(=O)NC3CCCCC3)CC[C@]3(C)[C@H](CC[C@@H]4[C@@]5(C)CC[C@H](N)C(C)(C)[C@@H]5CC[C@]43C)[C@@H]12 | 105% | -34.7% (active) | 95.3% | 108% | 93.7% | 91.6% | 103% | 98.5% | 105% | 103% | 39% | 71.8% | 83.9% | 103% | 88.8% | 72.8% | 92.7% | 104% | -75.1% (active) | 109%
CC/C(=C(/c1ccc(Cl)cc1)c1ccc(OCCN)cc1)c1ccccc1 | 82.7% | 19.7% | 94.8% | 86.6% | 92.8% | 103% | 107% | 98.6% | 106% | 88.7% | 55.7% | 79.9% | 110% | 99.8% | 92.6% | 103% | 99.1% | 107% | 27.8% | 108%
Cc1ccc(-c2csc(N/N=C/c3cccs3)n2)cc1 | 100% | 74.4% | 88.8% | 92.5% | 115% | 106% | 92.8% | 104% | 97.1% | 90.4% | 59.1% | 99.4% | 81.9% | 101% | 85.8% | 68.2% | 72.8% | 88.9% | 94.5% | 102%
O=C(CCCCCCNC(=O)C(O)(O)C(F)(F)F)Nc1nc2ccccc2s1 | 6.73% (active) | 11.2% | 14.4% | 23.5% | -47.3% (active) | 8.81% (active) | -36.5% (active) | 10.5% | 8.93% (active) | 14.5% | 6.75% (active) | 6.91% (active) | 38.9% | 17% | -35.4% (active) | 34.6% | -72.5% (active) | -62.7% (active) | -81.3% (active) | -4.84% (active)
CCCCSC1=C(Cl)CN(c2ccccc2)C1=O | 104% | 91.6% | 94.6% | 98.2% | 109% | 106% | 98.8% | 97.3% | 101% | 103% | 101% | 114% | 105% | 101% | 99.6% | 103% | 101% | 95.7% | 36.4% | 101%
O=C(CSc1nc2ccccc2c(=O)n1-c1ccc(Cl)c(Cl)c1)Nc1ccc(S(=O)(=O)Nc2ccc(Cl)nn2)cc1 | 101% | 96.5% | 98.5% | 90.8% | 88.1% | 100% | 101% | 90.7% | 93.5% | 86.2% | 99.5% | 96.6% | 68.8% | 96.3% | 91.6% | 92.3% | 100% | 85% | 97.4% | 96.3%
CCOC(=O)c1ccc(NC2=CC(=O)C(C)=C(C)C2=O)cc1 | 109% | 61.6% | 97.1% | 75.2% | 93.2% | 85.6% | 52.1% | 99.2% | 84.1% | 89.7% | 88.5% | 110% | 78.7% | 71.9% | 81.6% | 49% | 91.6% | 74.1% | 46% | 109%
COc1ccccc1Cn1cc(C#N)c(N)c1C(=O)c1ccc(Br)cc1 | 104% | 83.2% | 96% | 88.7% | 92.1% | 96.2% | 93% | 99.8% | 100% | 98.5% | 86.6% | 107% | 81.1% | 84.9% | 102% | 96.8% | 96.7% | 69.7% | 94.6% | 100%
Clc1cccc(/C=N/Nc2nc(N/N=C/c3cccc(Cl)c3)nc(N3CCOCC3)n2)c1 | 42.5% | 11.8% | -43.7% (active) | 71.3% | 17.4% | 65.9% | 57.7% | 43.6% | 39.1% | 35.2% | -11.1% (active) | 8.21% (active) | 103% | 88% | 60.4% | 41.5% | 44.1% | 91.7% | 32.6% | 29.8%
